Test results reported in PubChem BioAssay AID602440 (Sanford-Burnham Center for Chemical Genomics, 2012).
Among all 360,000 compounds or so, about 2,300 (0.64%) were called active. This is one part of a sample in which actives are shown more often than they occur. A number with no mark means an inactive call. Cut-off read from the data, not from the text of the source: active = inhibition mostly above about 40% (no sharp cut-off); inactive = mostly below about 27%.

Biological target: Sentrin-specific protease 8 (Homo sapiens) (UniProt Q96LD8)
Experiment: human SENP8 protease inhibitors, primary screen, biochemical, fluorescence, Nedd8 protein substrate, uHTS (AID 602440)
Details: recombinant SENP8, Nedd8 substrate fluorescence; at 20 µM; hits give high values

Sentrin-specific protease 8 (Homo sapiens), sequence (Q96LD8 whole entry, looked up): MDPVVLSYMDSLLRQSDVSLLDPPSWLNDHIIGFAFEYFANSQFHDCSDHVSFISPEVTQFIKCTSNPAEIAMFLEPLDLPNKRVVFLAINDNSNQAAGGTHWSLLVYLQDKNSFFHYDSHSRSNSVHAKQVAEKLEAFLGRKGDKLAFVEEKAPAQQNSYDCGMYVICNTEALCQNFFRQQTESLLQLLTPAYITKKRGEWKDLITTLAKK

SMILES	inhibition
N[C@@H](Cc1c[nH]c2ccccc12)c1nnc(SCc2c(F)cccc2Cl)o1	18%
COC1C(O)C(C)OC(OC2CCC3(C=O)C(CCC4C3CCC3(C)C(C5=CC(=O)OC5)CCC43O)C2)C1O (stereo not given)	66.8% (active)
CCN(CC)CCOC(=O)c1cc2cc(COC)ccc2o1	15.2%
COc1ccc(C(=O)C2CN(C)CC2C(=O)c2ccc(OC)cc2)cc1 (stereo not given)	14.3%
O=C1N=c2ccccc2=C/C1=C\c1c(O)[nH]c(=S)[nH]c1=O	-52.5%
CC(Cc1ccccc1)NC=O (stereo not given)	50.7% (active)
C=Cn1ccnc1P(=S)(c1cc(N(CC)CC)ns1)c1nccn1C=C	1.5%
O=C1NC(=O)N(c2ccccc2)C(=O)/C1=C/c1ccc([N+](=O)[O-])s1	64.6% (active)
CCOC(=O)CNC(=O)N1Cc2cc(N3CCCCC3)ccc2-n2nncc2C1	-24.7%
COC(=O)C1=C(c2cc3ccccc3o2)C[C@@H]2CC[C@H]1N2C(=O)NC1CCCCC1	11.5%
c1ccc(N2Cc3ccccc3-n3nncc3C2)nc1	14.6%
CCC(C)(O)C(=O)OC1C(=O)OC2CC3C(C)=CC(=O)C(O)C3(C)C3C4(O)OCC23C1C(C)C4O (stereo not given)	15.7%
CCOC(=O)CC(SP1(=S)OCC2(CCCCO2)C(C2CCCCO2)O1)C(=O)OCC (stereo not given)	2.3%
CCOCCc1c(O)[nH]c(=S)[nH]c1=O	21.8%
CC1=C2C(=O)C3C(CC=C4CC(OC5OC(O)C(O)C(O)C5CO)CCC43C)C2CCC12OC1CC(C)CNC1C2C (stereo not given)	41.4% (active)
O=C(O)C1CSC(c2cccnc2)N1 (stereo not given)	6.7%
Cc1ccc(Cn2c(C)c3cnn(CC(=O)N4CCC5(CC4)OCCO5)c(=O)c3c2C)cc1	-29%
CNC(=O)N(C)c1nnc(C(C)(C)C)s1	17.7%
CC(=O)Nc1ccc(C(=O)C(Cc2ccccc2)N(C)C)cc1 (stereo not given)	-0.4%
CC(Cc1ccccc1)NCCC(c1ccccc1)c1ccccc1 (stereo not given)	8.1%
CC(C(=O)Nc1ccc(Cl)cc1Cl)N1CC=C(c2ccccc2)CC1 (stereo not given)	26.7%
c1cc2c(cc1[C@H]1OC[C@H]3[C@@H]1CO[C@@H]3c1ccc3c(c1)OCO3)OCO2	12.2%
C=CC12CN(C)[C@@H]3C4CO[C@H](C[C@H]41)[C@]1(C(=O)Nc4ccccc41)[C@@H]32 (stereo not given in full)	40.4% (active)

SMILES	inhibition
C[C@]12CC[C@H](O)C[C@H]1CC[C@@H]1C2CC[C@]2(C)[C@@H](C3=CC(=O)OC3)[C@@H](O)C[C@]12O (stereo not given in full)	15.3%
O=c1c2ccccc2nc(/C=C/c2ccco2)n1-c1ccccc1O	-36.8%
CCOC(=O)[C@]12Cc3ccccc3[C@H]1N(C1CCCCC1)C(=O)c1cc(OC)ccc12	-7.7%
C[C@]12CCCCC1=CC(=O)C1C2CC[C@@]2(C)C1C[C@@H](F)[C@@H]2O (stereo not given in full)	-0.8%
C[N+]12CN3CN(CN(C3)C1)C2	12.2%
COC(=O)C1=C(c2ccc(F)cc2OCc2ccccc2)C[C@@H]2CC[C@H]1N2C(=O)NCc1ccc(OC)c(OC)c1	14.1%
CCOP(=O)(OCC)C(NC(=O)c1ccc(OC)cc1)C(Cl)(Cl)Cl (stereo not given)	4.3%
CC(=CCOc1ccc2ccc(=O)oc2c1)C1=CC(=O)C(C)(C)O1	-260%
CCCCCCCCCCCCn1ccc(=N)cc1	26.2%
c1cc2c(cc1C1OCC3C(c4ccc5c(c4)OCO5)OCC13)OCO2 (stereo not given)	62.3% (active)
COc1ccc2c(c1)[C@]13CCCCC1C(C2)N(C)CC3 (stereo not given in full)	2%
CN(c1ccccc1)c1ccc([N+](=O)[O-])c2nonc12	44.1% (active)
O=c1[nH]c(=O)n(CCc2ccccc2)c(O)c1/C=N/N1CCOCC1	11.3%
CCN(CC)c1ccc([N+](=O)[O-])c2cccnc12	36.3%
CC(=O)OC1C2(CC3N4C(=O)C5(CO)SSC4(CC31O)C(=O)N5C)OC(C)C(C)(C)C2=O (stereo not given)	-4.6%
COc1ccccc1N=Nc1c(O)[nH]c(=S)[nH]c1=O	49% (active)
COc1ccc(C(=O)CC2C(=O)N(C)C(=O)N(C)C2=O)cc1	42.5% (active)
O=C(O)CCn1cc(C=C2C(=O)NC(=S)NC2=O)c(-c2cccc(Br)c2)n1	2.3%
CN(C)C(=O)Oc1ccc2c(c1)O/C(=C\c1ccccc1)C2=O	-9.7%
CC(C)CN1CCN(Cc2ccccc2C(F)(F)F)CC1CCO (stereo not given)	-4%
CNP1(NC)=Nc2nn(-c3ccccc3)c(N)c2C(c2ccccc2)=N1	21.7%
O=C1/C(=C\c2ccc3c(c2)OCO3)N2CCC1CC2	13.7%
